A selection: hits, their analogues and other compounds. The true share with any hit is near 21%.
DRD3 agonist – activates the human D3 dopamine receptor; P35462; D3R DiscoveRx beta-arrestin cells, luminescence, 90 min; max activation, %; hit rate 0.58% among 410,000; AID 652048; in the data active = max activation above about 30%; also: 0% is about no effect
Target sequence (P35462 whole entry, looked up): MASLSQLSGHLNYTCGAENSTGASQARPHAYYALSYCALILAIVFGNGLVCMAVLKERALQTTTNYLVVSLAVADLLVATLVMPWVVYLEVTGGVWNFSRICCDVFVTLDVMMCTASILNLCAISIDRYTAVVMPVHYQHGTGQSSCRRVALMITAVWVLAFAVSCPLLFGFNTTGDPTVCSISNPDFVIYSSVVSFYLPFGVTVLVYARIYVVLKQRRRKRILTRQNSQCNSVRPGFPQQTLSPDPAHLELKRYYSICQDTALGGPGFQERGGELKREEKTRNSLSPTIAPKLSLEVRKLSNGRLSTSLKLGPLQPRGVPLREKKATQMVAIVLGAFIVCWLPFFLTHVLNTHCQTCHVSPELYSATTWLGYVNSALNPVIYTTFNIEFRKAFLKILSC
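Agonist mode: compounds and dopamine controls were applied to plated cells for 90 min at 37 degrees C after an overnight attachment at 1500 cells/well. Luminescent read-out followed 30 - 60 minutes at room temperature with DiscoveRx detection reagent.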
IL-1B inflam inh – inhibitors of inflammasome signaling (IL-1 beta secretion) | THP-1 LPS/ATP IL-1B secretion, AlphaLISA, 16 h; stronger effect = lower value | AID 743279 | activity change, % at 57.5 µM | hit rate 4.7% among 360,000; in the data active = activity change below about -50%; inconclusive = mostly about -30% to -49%; also: % is scaled to controls: 0 for no effect and ±100 for the full control effect
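Secreted IL-1B measured by AlphaLISA bead assay after 16 h compound exposure of THP-1 cells; compounds (final up to 57.5 uM) added 1 h before LPS (250 ng/mL) and ATP (1.25 mM) stimulation; lower signal means less secretion.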
ClpP mod – qHTS Assay for Activators of ClpP; purified B. subtilis ClpP, FRET peptide cleavage, 20 min; hit rate 1.9% among 340,000; ATP-dependent Clp protease proteolytic subunit (Bacillus subtilis (strain 168)), P80244; Potency, µM (highest dose often 57.5 µM), without a hit: at the top dose activity change, negative = active; active = well fitted falling curve with a large enough effect; inconclusive = small, poorly fitted or top-dose-only effect; inactive = no such curve, though single readings can be large or run the other way; also: potency is read from the fitted curve at half-maximal effect; the source files actives as falling curves though it sought activators and does not explain the sign; nearly all actives have a fitted effect of over 65% in size
Target sequence (P80244 whole entry, looked up): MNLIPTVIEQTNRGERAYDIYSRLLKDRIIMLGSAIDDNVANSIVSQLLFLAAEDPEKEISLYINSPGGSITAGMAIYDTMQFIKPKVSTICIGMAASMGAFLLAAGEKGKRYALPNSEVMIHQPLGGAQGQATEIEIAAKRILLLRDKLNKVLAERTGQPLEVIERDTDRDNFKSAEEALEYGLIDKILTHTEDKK
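FRET quenching reversal measured ClpP activation: 10 microg/mL B. subtilis ClpP at pH 8 with the FRET-FV decapeptide, read at 430 nm after 320 nm excitation. The 20-min minus 0-min signal was scaled between DMSO/no-enzyme wells and ADEP (5.8 microM final).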
TDP1 cell CPT – DT40-hTDP1 cell growth loss with CPT. chicken DT40 Tdp1-/-;hTDP1 cells + 20 nM CPT, ATP luminescence, 48 h. Potency, µM (doses to about 46.2 µM), without a hit: at the highest dose activity change, negative = growth inhibition, hits mostly inhibitors. hit rate 12% among 420,000; also: potency is read from the fitted curve at half-maximal effect; % is scaled to controls: 0 for no effect and ±100 for the full control effect; nearly all actives have a fitted effect of over 55% in size
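Cell growth measured by CellTiter-Glo luminescence after a minimum 48 h, 37 C compound exposure with 20 nM CPT in Tdp1-knockout DT40 cells stably expressing hTDP1, seeded 400/well; qHTS titration format.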
DRD3 antagonist – blocks the human D3 dopamine receptor; P35462; D3R cells, DiscoveRx beta-arrestin luminescence, antagonist mode; stronger effect = lower value; max response, negative = inhibition, %; hit rate 2.5% among 360,000; in the data active = max response below about -50%; inconclusive = no clear call, values can overlap the other calls; also: % is scaled to controls: 0 for no effect and ±100 for the full control effect
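Cells plated overnight at 1500 cells/well, then exposed to library compounds with dopamine controls for 90 minutes at 37 degrees C. DiscoveRx reagent added for 30–60 minutes at room temperature; luminescence read, quantitative HTS format.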
DT40 TDP1 no CPT – qHTS for Inhibitors of human tyrosyl-DNA phosphodiesterase 1 (TDP1): qHTS in cells in absence of CPT; DT40 Tdp1-/- hTDP1 cells, no CPT, ATP luminescence, 48 h; Potency, µM (titrated, usually from 46.2 µM), without a hit: at the highest dose activity change, negative = growth inhibition, most hits filed as inhibitors; hit rate 15% among 420,000; AID 686978, 2013; also: potency is read from the fitted curve at half-maximal effect; % is scaled to controls: 0 for no effect and ±100 for the full control effect; nearly all actives have a fitted effect of over 55% in size
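Stably hTDP1-transfected Tdp1-null chicken DT40 cells were treated with library compounds minus camptothecin and grown for at least 48 hr at 37 °C, after which cellular ATP was quantified by luminescence.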
Starred values were filed as active, the others as inactive; ! = not active in a repeat. Unless noted, calls follow the shape of the dose curve; as a rule, active = well fitted inhibition curve with a large enough effect; inconclusive = small, poorly fitted or top-dose-only effect; inactive = flat fitted curve, though single readings scatter.

For O=C(COc1cccc(C(F)(F)F)c1)Nc1ccc(S(=O)(=O)N2CCCCC2)cc1 the results were DRD3 agonist 2, IL-1B inflam inh inconclusive, TDP1 cell CPT inconclusive, DRD3 antagonist -3 and DT40 TDP1 no CPT 26µM*.
Screening CCOC(=O)Cn1c(=O)oc2cc(S(=O)(=O)Nc3cc(OC)cc(OC)c3)ccc21 returned DRD3 agonist -4, ClpP mod 2%, TDP1 cell CPT 16µM* and DT40 TDP1 no CPT 21µM*.
O=C(NCc1ccco1)C1CCCN(c2ncnc3c2nc2n3CCCCC2)C1 (configuration not stated) was read as DRD3 agonist 8, IL-1B inflam inh 11, TDP1 cell CPT inconclusive, DRD3 antagonist 8 and DT40 TDP1 no CPT 13µM*.
Screening CCNC(=S)N1CCC(C(=O)c2ccc(Cl)cc2)CC1 returned DRD3 agonist 0, IL-1B inflam inh 0, ClpP mod -1%, TDP1 cell CPT inconclusive, DRD3 antagonist 12 and DT40 TDP1 no CPT inconclusive.
For OCc1cccc(-c2cnc3c(Nc4cccc(OC(F)(F)C(F)F)c4)nccn23)c1 the results were DRD3 agonist 8, IL-1B inflam inh -16, ClpP mod -25%, TDP1 cell CPT inconclusive, DRD3 antagonist 113 and DT40 TDP1 no CPT 16µM*.
O=C(O)CCCC(=O)Nc1ccc2c(c1)oc1ccccc12 was read as DRD3 agonist -3, IL-1B inflam inh 53, ClpP mod -2%, TDP1 cell CPT 2%, DRD3 antagonist -15 and DT40 TDP1 no CPT 21%.
`Cc1ccc(NCC(=O)N/N=C/c2ccc(C(=O)O)cc2)cc1` gave DRD3 agonist 3, IL-1B inflam inh 8, ClpP mod -1%, TDP1 cell CPT 2%, DRD3 antagonist -7 and DT40 TDP1 no CPT 26%.
Screening S=c1[nH]nc(Cc2cccc3ccccc23)n1-c1ccccc1 returned DRD3 agonist -1, IL-1B inflam inh 17, ClpP mod -3%, TDP1 cell CPT inconclusive, DRD3 antagonist -51* and DT40 TDP1 no CPT inconclusive.
For CC1=C(C(=O)Nc2cccnc2)C(c2ccc(F)cc2)n2nc(SCc3ccccc3F)nc2N1 (configuration not stated) the results were DRD3 agonist -7, ClpP mod -9%, TDP1 cell CPT -17% and DT40 TDP1 no CPT -6%.
`O=C(C=Cc1ccc(Cl)s1)c1ccc(Cl)s1` gave DRD3 agonist -14, IL-1B inflam inh -51*, TDP1 cell CPT inconclusive, DRD3 antagonist -16 and DT40 TDP1 no CPT inconclusive.
For CCN(CC(=O)Nc1ccc2c(c1)OCCO2)C(=O)c1cc(=O)[nH]c2ccccc12 the results were DRD3 agonist -8, IL-1B inflam inh -1, ClpP mod -15%, TDP1 cell CPT -2%, DRD3 antagonist 2 and DT40 TDP1 no CPT -19%.
`CC(C)CNC(=O)COC(=O)c1c2c(nc3ccccc13)/C(=C\c1cccs1)CC2` gave DRD3 agonist 11, IL-1B inflam inh -5, ClpP mod 0%, TDP1 cell CPT inconclusive, DRD3 antagonist 44 and DT40 TDP1 no CPT 21µM*.
Screening CC(=NNC(=S)N1CCCC1)c1ccccn1 returned DRD3 agonist -9, IL-1B inflam inh 77, ClpP mod -7%, TDP1 cell CPT -83%, DRD3 antagonist -7 and DT40 TDP1 no CPT -90%.
For Cc1ccccc1-n1c(SCC(=O)N2CCN(c3ccccc3)CC2)nnc1-c1ccncc1 the results were DRD3 agonist -7, IL-1B inflam inh 4, ClpP mod 2%, TDP1 cell CPT 16µM*, DRD3 antagonist 20 and DT40 TDP1 no CPT 21µM*.
Screening C[C@@H]1CC[C@H](O)/C=C/C(=O)O[C@H](C)CC[C@H](O)/C=C/C(=O)O1 returned DRD3 agonist 2, IL-1B inflam inh -4, ClpP mod -3%, TDP1 cell CPT 5.2µM*, DRD3 antagonist 15 and DT40 TDP1 no CPT 5.2µM*.
For CCOC(=O)c1sc(NC(=O)COc2ccccc2Cl)c(C(=O)OCC)c1C the results were DRD3 agonist -12, ClpP mod -3%, TDP1 cell CPT -9% and DT40 TDP1 no CPT inconclusive.
For Cc1cccc(CS(=O)(=O)Cc2ccc(C(=O)NCc3cccnc3)o2)c1 the results were DRD3 agonist 1, IL-1B inflam inh 10, ClpP mod 0%, TDP1 cell CPT -12%, DRD3 antagonist 48 and DT40 TDP1 no CPT -12%.
Screening COc1cccc(C(=O)NCC2CCCN(C(=O)c3ccc(C=O)cc3)C2)c1OC (configuration not stated) returned DRD3 agonist 2, IL-1B inflam inh -8, ClpP mod 2%, TDP1 cell CPT -5%, DRD3 antagonist 0 and DT40 TDP1 no CPT 1%.
`Cn1cccc1C1C=C(c2ccc(C(C)(C)C)cc2)Nc2ncnn21` (configuration not stated) gave DRD3 agonist -25, IL-1B inflam inh -16, ClpP mod -25%, TDP1 cell CPT inconclusive, DRD3 antagonist -29 and DT40 TDP1 no CPT 23µM*.
For Cc1ccc(C(=O)CC(=O)c2cc(Cl)ccc2O)cc1 the results were DRD3 agonist 3, IL-1B inflam inh 43, ClpP mod 9%, TDP1 cell CPT 6.5µM*, DRD3 antagonist -9 and DT40 TDP1 no CPT 4.6µM*.
Screening CCOc1ccc(/C=C2\SC(=O)N(CCNC(=O)C3COc4ccccc4O3)C2=O)cc1OC (configuration not stated) returned DRD3 agonist 50*, IL-1B inflam inh -53*, ClpP mod -6%, TDP1 cell CPT 12µM*, DRD3 antagonist 105 and DT40 TDP1 no CPT 9.2µM*.
`CCc1ccc(C(C)NC(=O)/C=C/c2ccc(Br)cc2)cc1` (configuration not stated) gave DRD3 agonist -16, IL-1B inflam inh 0, ClpP mod 1%, TDP1 cell CPT inconclusive, DRD3 antagonist -16 and DT40 TDP1 no CPT -14%.
CC(C)CCNC(=O)CN(Cc1ccco1)C(=O)CCC(=O)Nc1nccs1 was read as DRD3 agonist 0, IL-1B inflam inh 3, TDP1 cell CPT 0%, DRD3 antagonist 6 and DT40 TDP1 no CPT -3%.
